Compounds with a hit are over-represented: about 2.5% of the library has one in this group of screens.
Cruzain noTriton: inhibitors of Trypanosoma cruzi cruzain without detergent; P25779; 2.3% of 200,000 active; Potency, µM, usual class: inhibitors; purified cruzain, Z-FR-AMC fluorescence, no detergent; note: nearly all actives have a fitted effect of over 40% in size
Target sequence (P25779 123-467 limits assumed): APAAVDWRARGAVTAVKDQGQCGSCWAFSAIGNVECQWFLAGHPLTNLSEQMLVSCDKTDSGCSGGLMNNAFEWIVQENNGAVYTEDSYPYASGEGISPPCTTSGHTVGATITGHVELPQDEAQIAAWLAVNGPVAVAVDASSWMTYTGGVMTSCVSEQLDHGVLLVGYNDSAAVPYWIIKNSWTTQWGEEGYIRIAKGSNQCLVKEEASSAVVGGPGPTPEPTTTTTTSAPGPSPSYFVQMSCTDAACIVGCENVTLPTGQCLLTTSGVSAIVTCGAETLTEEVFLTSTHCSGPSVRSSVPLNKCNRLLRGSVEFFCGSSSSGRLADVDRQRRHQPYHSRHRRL
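Purified cruzain at 1.5 nM, pre-incubated 15 min with compound at room temperature in 100 mM sodium acetate pH 5.5, 5 mM DTT, 0.00005% Triton X-100. Reaction started with 2 uM Z-FR-AMC; AMC fluorescence increase over 60 s gives rate.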
Cruzain Triton: cruzain (T. cruzi) inhibition with detergent; AID 1478; Potency, µM, actives largely listed as inhibitors; P25779; 0.43% of 200,000 active; purified cruzain, Z-FR-AMC fluorescence, 0.01% Triton; note: nearly all actives have a fitted effect of over 40% in size
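In this qHTS format, compounds are incubated with 1.5 nM cruzain for 15 min at room temperature before 2 uM Z-FR-AMC is added. Release of AMC is followed at 360/450 nm, and progress is taken as the 60 s fluorescence difference.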
Large screens that a line does not name were inactive. Calls come from the whole dose curve; as a rule, active = well fitted curve in the direction sought with a large enough effect; inconclusive = small, poorly fitted or top-dose-only effect, or another doubt; inactive = no such curve, though single readings can be large; an effect the other way counts as inactive or inconclusive.

CCCCC(=O)Nc1nc(C)c(-c2csc(Nc3cc(Cl)ccc3OC)n2)s1	Cruzain noTriton 10µM
Nc1c(-c2nc(-c3ccccc3)no2)nnn1CC(=O)Nc1cccc(F)c1	Cruzain noTriton 31.6µM
C=C(C)Cn1c(SCC)nc2ccccc2c1=O	none
CCOC(=O)N1CCC(NC(=O)c2cnn(-c3ccc(F)cc3)c2-n2cccc2)CC1	none
O=C(Nc1ccc2nc(SCC(=O)N3CCOCC3)sc2c1)c1ccccc1Cl	none
Cc1cc(C)cc(-n2nnnc2SCC(=O)Nc2nc(-c3ccc(Cl)cc3)cs2)c1	Cruzain noTriton 6.3µM
COc1cc(SC#N)ccc1N=Cc1c(C)[nH]n(-c2ccc(C)cc2C)c1=O	none
Cc1cccc(N(Cc2cc3ccccc3[nH]c2=O)C(=O)c2cccc(Cl)c2)c1	Cruzain noTriton inconclusive
Cc1ccc(NCC(=O)N/N=C/c2cc3ccccc3nc2Cl)cc1	Cruzain noTriton 25.1µM
COc1ccc(CCNC(=O)C(C)n2nc(C)c3sc4ccccc4c3c2=O)c(OC)c1 (stereo unspecified)	Cruzain Triton inconclusive
O=C(N/N=C\C=C\c1ccc2c(c1)OCO2)C1COc2cc3ccccc3cc2O1 (stereo unspecified)	Cruzain noTriton 25µM
COC(=O)c1ccc(CSc2nc3ccc(Cl)cc3[nH]2)o1	none
O=C(c1ccc(CS(=O)c2ccccc2Cl)o1)N1CCN(c2ccccc2F)CC1 (stereo unspecified)	none
Cc1ccc(C)c(NC(=O)CSc2c3c(nc4ccc(Cl)cc24)CCCC3)c1	none
CCOc1ccc(Nc2oc(-c3ccc(COc4ccc(C)cc4)o3)nc2C#N)cc1	Cruzain noTriton 3.16µM
NC(=O)C1CCN(c2csc3ccc(F)cc3c2=O)CC1	none
Cc1ccc(OCCn2c(CCNC(=O)C(C)C)nc3ccccc32)cc1	none
O=C(NC1CCS(=O)(=O)C1)c1c(NC(=O)C2COc3ccccc3O2)sc2c1CCCC2 (stereo unspecified)	none
COc1ccc(NC(=O)c2ccc(CN(c3cc(Cl)ccc3C)S(=O)(=O)c3ccccc3)cc2)cc1OC	Cruzain noTriton inconclusive
O=C(N/N=C/c1ccc(OCCCF)cc1)c1cc(OCC(F)(F)F)ccc1OCC(F)(F)F	Cruzain noTriton 25.1µM
Cc1ccc(C(C)C)c(OCC(=O)Nc2cc(-c3nc4ccccc4[nH]3)ccc2C)c1	none
Cc1cccc(-n2c(C)cc(C(=O)C(=O)Nc3ccccc3F)c2C)c1C	none
CCc1cccc(-n2nnc(-c3nc(-c4ccc5c(c4)OCO5)no3)c2C)c1	none
CCOC(=O)c1c(C)[nH]c(C)c1S(=O)(=O)N(C)CC(=O)N1CCN(c2cccc(Cl)c2)CC1	none
COc1ccc(OC)c(CC2C(=O)Nc3ccc(Br)cc32)c1 (stereo unspecified)	Cruzain noTriton inconclusive
O=C(Nc1ccc(/C=C/c2nc3ccccc3o2)cc1)c1cccc(C(F)(F)F)c1	Cruzain noTriton 7.9µM
COc1ccc(CCNC(=O)CCn2c(=O)c3ccccc3n(CC(=O)Nc3ccc(C)cc3C)c2=O)cc1OC	none
Cc1cc(/C=N/NC(=O)Cn2c3ccccc3c(=O)c3ccccc32)c(C)n1-c1ccc(Cl)cc1	Cruzain noTriton 3.2µM
CCc1ccc(S(=O)(=O)c2nnn3c2nc(NCCC(C)C)c2cc(Cl)ccc23)cc1	none
CC(=O)Nc1ccc(NC(=O)CC(C)n2ccc(C)n2)cc1 (stereo unspecified)	none
Cc1ccc(C2=Nc3ccccc3NC(c3ccncc3)=N2)cc1	none
COc1cccc(-c2ccc3c(N)c(C(=O)c4ccc(Br)cc4)sc3n2)c1	Cruzain noTriton 7.94µM
O=C(/C=C/c1ccc(Cl)cc1)NC(=S)Nc1ccc(N2CCOCC2)c(Cl)c1	Cruzain noTriton inconclusive
COc1ccc(-c2nc3sc(CCNC(=O)c4cc(Cl)ccc4OC)c(C)n3n2)cc1	Cruzain noTriton inconclusive
Cc1ccc2nc(-c3c[nH]c4ccccc34)c(Nc3ccccc3)n2c1	none
COC(=O)N/N=C/c1ccc(-c2cc(Cl)cc(Cl)c2)o1	none
COc1cccc(/C=c2\s/c(=C/C(=O)c3ccc(C)cc3)[nH]c2=O)c1OC	none
Cc1ccc(OCC(=O)Nc2nnc(S(=O)(=O)N3c4ccccc4CC3C)s2)cc1 (stereo unspecified)	none
C=CCn1c(SCC(=O)Nc2nccs2)nnc1-c1cc2cccc(OC)c2o1	Cruzain noTriton 25.1µM
C=CCc1ccccc1OCCSc1nc(-c2cccs2)nc2cc(=O)[nH]n12	Cruzain noTriton 7.9µM
COc1ccc(N2CCN(c3ccc(-c4nc(-c5ccccc5C)no4)cc3[N+](=O)[O-])CC2)cc1	none
N=C(N)c1ccc(/C=C\c2ccc(C(=N)N)cc2)cc1	Cruzain noTriton 3.16µM
CCC(CC)c1nn2c(=O)cc(COc3ccc(NC(=O)c4ccc(Cl)cc4)cc3)nc2s1	none
CCOC(=O)c1c(NC(=O)C(=O)N/N=C/c2ccccc2O)sc2c1CCCCC2	Cruzain noTriton 7.9µM
CCOc1ccccc1CNC(=O)c1ccc2c(c1)sc1nc(-c3cccc(OC)c3)cn12	none
Cc1ccc(NC(=O)C2CCN(S(=O)(=O)c3ccc4[nH]c5c(c4c3)CCCCC5)CC2)cc1	Cruzain noTriton 12.6µM
CCOC(=O)c1c(NC(=O)c2ccc(C)cc2)sc2c1CCCCC2	none
COc1ccccc1NC(=O)CSc1ncc2c(n1)-c1ccccc1N(Cc1ccccc1C)S2(=O)=O	Cruzain noTriton 7.94µM
O=C(CN1CCCC(O)C1)N1c2ccccc2Sc2ccc(C(F)(F)F)cc21 (stereo unspecified)	none
COc1ccc2nc(SCC(N)=O)[nH]c2c1	none
Cc1ccc(-n2c(O)c(C=Nc3ccc4c(c3)OCO4)c3ccccc3c2=O)cc1C	Cruzain noTriton 10µM
CC1(C)CC(=O)c2cc(NC(=O)c3ccccc3)c(=O)oc2C1	none
COc1cccc2c1cc1c(=O)n(CC(=O)NCc3ccc(C)o3)nc(C)n12	none
Cc1cccc(OCCOc2ccc(/C=N/NC(=O)Cc3nnc(N)s3)cc2)c1	Cruzain noTriton 5.01µM
COc1ccc(CCNC(=O)CCCn2nc(C)c3sc4ccccc4c3c2=O)c(OC)c1	none
O=C(O)CCC(=O)NNC(=O)CCCOc1ccc(Cl)cc1Cl	none
CC(=O)c1ccc(NS(=O)(=O)c2ccc3[nH]c4c(c3c2)CCCCCC4)cc1	Cruzain noTriton inconclusive
c1ccc2c(c1)ccc1cc3c(ccc4ccccc43)cc12	none
c1coc(C2Nc3cccc4cccc(c34)N2)c1	Cruzain noTriton 7.94µM
CC(=O)c1cccc(NC(=O)CSc2nc3c(=O)n(C)c(=O)n(C)c3n2C)c1	Cruzain noTriton inconclusive
CCOC(=O)C1=C(N)n2c(s/c(=C\c3cccs3)c2=O)=C(C(=O)OCC)C1c1cccs1 (stereo unspecified)	Cruzain noTriton 2µM
Cc1ccc2c(CC(=O)N(Cc3cccc(Cl)c3)C3CCS(=O)(=O)C3)coc2c1 (stereo unspecified)	Cruzain noTriton inconclusive
CN(C)c1ccc(-c2nnn(CC(=O)N3c4ccccc4CCc4ccccc43)n2)cc1	Cruzain noTriton 31.6µM
Cc1ccccc1CN1c2ccccc2-c2nc(SCC(=O)NCCc3ccccc3)ncc2S1(=O)=O	none
CN(C)c1ccc(Nc2nc3ccccc3n3nnnc23)cc1	Cruzain noTriton 16µM
CCNc1ncc2nc(CCc3ccccc3)c(=O)n(Cc3ccc(F)cc3)c2n1	none
CC(Nc1oc(-c2ccc(COc3ccccc3)o2)nc1C#N)c1ccccc1 (stereo unspecified)	Cruzain noTriton 20µM

Source: PubChem BioAssay (National Center for Advancing Translational Sciences (NCATS))
